# Records with an inconclusive call do not appear. A call without a number means that no potency is given here. Values without a mark were called inactive. Active and inactive are the calls of the source. Calls follow the shape of the dose curve; as a rule, active = well fitted inhibition curve with a large enough effect in the signal ratio in the repeat runs (not every such curve was filed as active); inconclusive = weak or mixed curves, or effect the other way; inactive = no such curve, though single readings can be large or run the other way; the % refers to the signal ratio.
# Molecular target: Estrogen receptor beta (Homo sapiens) (UniProt Q92731)
# Assay: qHTS assay to identify small molecule antagonists of the estrogen receptor beta (ER-beta) signaling pathway (AID 1259378)
# Conditions: ER-beta-UAS-bla HEK293T, beta-lactamase FRET ratio, 16 h; series mostly up to 92.4 µM
# Excerpt: National Center for Advancing Translational Sciences [NCATS]
# NIH Chemical Genomics Center [NCGC]
# U.S. Environmental Protection Agency [EPA]
# National Institutes of Environmental Health Sciences [NIEHS]
# National Toxicology Program [NTP]
# U.S. Food and Drug Administration [FDA]
# Estrogen receptor (ER), a nuclear hormone receptor, plays an important role in development, metabolic homeostasis and reproduction. Two subtypes of ER, ER-alpha and ER-beta, have similar expression patterns with some uniqueness in both types. Endocrine disrupting chemicals (EDCs) and their interactions with steroid hormone receptors like ER causes disruption of normal endocrine function. To identify the compounds that inhibit ER signaling, an ER-beta-UAS-bla GripTite cell line (Life Technologies, Madison, WI, USA) containing a beta-lactamase reporter gene under the control of an UAS response element was used to screen Tox21 10K compound library.
# Tox21 Assay Protocol Summary:
# ER-beta-UAS-bla HEK293T cells were dispensed at 2,000 cells/4 uL of assay medium containing 2% charcoal stripped FBS per well into black wall/clear-bottom 1536-well plates using a Multidrop Combi (ThermoFisher Scientific, Waltham, MA) dispenser. After the assay plates were incubated at a 37C and 5% CO2 for 6 hr, 23 nL of compounds dissolved in DMSO, positive controls or DMSO only was transferred to the assay plate by a Pintool station (Kalypsys, San Diego, CA), followed by addition of 1 uL (1nM as final concentration) of 17-beta-estradiol (E2) in assay medium using a BioRAPTR FRD (Flying Reagent Dispenser, Aurora Discovery, San Diego, CA). The plates were incubated at 37C and 5% CO2 for 16 hr. Then 1 uL of LiveBLAzerTM B/G FRET substrate was added using a Flying Reagent Dispenser, the plates were incubated at room temperature for 2 hours, and fluorescence intensity was measured by an Envision plate reader (PerkinElmer, Shelton, CT).
# Potency is read from the fitted curve at half-maximal effect.
# Sequence of Estrogen receptor beta (Homo sapiens) (Q92731 whole entry, looked up): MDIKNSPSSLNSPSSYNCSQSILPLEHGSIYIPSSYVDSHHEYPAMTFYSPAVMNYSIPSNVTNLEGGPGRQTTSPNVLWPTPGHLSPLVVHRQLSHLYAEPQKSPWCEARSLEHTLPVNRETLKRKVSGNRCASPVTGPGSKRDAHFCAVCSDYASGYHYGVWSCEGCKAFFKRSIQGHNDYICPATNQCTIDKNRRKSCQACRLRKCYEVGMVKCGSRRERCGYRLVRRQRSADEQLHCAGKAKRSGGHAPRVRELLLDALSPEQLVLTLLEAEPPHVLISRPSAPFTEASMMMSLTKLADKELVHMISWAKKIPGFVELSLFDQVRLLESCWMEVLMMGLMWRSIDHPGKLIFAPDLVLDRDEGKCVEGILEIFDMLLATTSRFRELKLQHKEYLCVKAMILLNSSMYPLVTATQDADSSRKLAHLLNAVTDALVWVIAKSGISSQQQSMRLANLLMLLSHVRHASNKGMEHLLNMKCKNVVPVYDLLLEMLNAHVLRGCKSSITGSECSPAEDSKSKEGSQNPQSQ
Compound,"activity, negative = inhibition",Potency
NC(=S)Nc1cccc2ccccc12,-5.64% [at 8.39 µM],
COc1cc(C(=O)N2CCOCC2)cc(OC)c1OC,,inactive
CCCCN(CCO)CCO,,inactive
Nc1[nH]c(=O)ncc1F,,inactive
C=CCOCC(O)CS(=O)(=O)O (stereo not given),,inactive
FC(F)(F)C(F)(F)C(F)(F)C(F)(F)C(F)(F)C(F)(F)C(F)(F)C(F)(F)C(F)(F)C(F)(F)F,3.92% [at 8.39 µM],
CCCCc1ccc2cccc(S(=O)(=O)O)c2c1,,inactive
NCC[C@H](O)C(=O)N[C@@H]1C[C@H](N)[C@@H](O[C@H]2O[C@H](CN)[C@@H](O)[C@H](O)[C@H]2O)[C@H](O)[C@H]1O[C@H]1O[C@H](CO)[C@@H](O)[C@H](N)[C@H]1O,-5.02% [at 0.349 µM],
NC(=O)Nc1nc2ccccc2[nH]1,,inactive
CC(=O)N[C@@H](CCC(N)=O)C(=O)O,,inactive
C[C@H]1O[C@@H](n2cc(F)c(=O)[nH]c2=O)[C@H](O)[C@@H]1O,,inactive
C=CCn1c(=O)n([C@@H]2O[C@H](CO)[C@@H](O)[C@H]2O)c2nc(N)[nH]c(=O)c21,,inactive
Cc1ccccc1Br,,inactive
O=[N+]([O-])c1ccc(Oc2ccc([N+](=O)[O-])cc2)cc1,,inactive
Oc1ccc2c(c1)OC[C@@H](N1CCC(O)(c3ccc(F)cc3)CC1)[C@H]2O,,inactive
CSc1ccc(C=O)cc1,,inactive
CC1CCN(CCCC(=O)c2ccc(F)cc2)CC1,,inactive
Cc1cc(C)c(NC(=O)CN(CC(=O)O)CC(=O)O)c(C)c1Br,,inactive
OCCN1C[C@H](O)[C@@H](O)[C@H](O)[C@H]1CO,,inactive
Oc1cc(O)c2c(c1)O[C@H](c1ccc(O)c(O)c1)[C@H](O)C2,,inactive

Compound,"activity, negative = inhibition",Potency
CCCCCCOC(=O)CC(CC(=O)OCCCCCC)(OC(=O)CCC)C(=O)OCCCCCC,,inactive
CN1[C@@H]2CC[C@H]1CC(NC(=O)n1c(=O)[nH]c3ccccc31)C2 (stereo not given in full),,inactive
C1=C\CC/C=C\CC/C=C\CC/1,,inactive
CCN(CC)C(=O)c1ccc(O)c(OC)c1,,inactive
CC12CCC(CC1=O)C2(C)C (stereo not given),,inactive
O=C1CC2(CCCC2)CC(=O)N1,,inactive
COCCOC(=O)CC#N,,inactive
CCC(C(=O)NC(N)=O)c1ccccc1 (stereo not given),,inactive
CCCCNc1ccccc1,,inactive
C(=C(c1ccccc1)c1ccccc1)c1ccccc1,,1.54 µM (active)
CC(C)(C)OC(=O)N1C[C@@H](F)C[C@H]1C(=O)O,,inactive
O=c1[nH]c2ccccc2c(=O)n1CCCl,,inactive
C1CCCCCCCCCCC1,0.969% [at 19 µM],
C=C(C)C(=O)OCCCCCCCCCCCCCCCCCC,-0.254% [at 19 µM],
CCCOc1ccccc1-c1nc2n[nH]nc2c(=O)[nH]1,,inactive
CCCCCC[C@@H](CCC)C(=O)O,,inactive
O=C1OC(=O)c2cc([N+](=O)[O-])ccc21,,inactive
COc1ccc(NC(C)=O)cc1,,inactive
CCCOCC(C)OCC(C)O (stereo not given),,inactive
CCC(C)(C)C1CCC(OC)CC1 (stereo not given),,inactive
